Tau FP inhib: tau fibrillization inhibition (FP). K18 P301L tau heparin fibrillization, Alexa594 FP, 6 h. P10636. 280,000 compounds, 0.39% hits. Potency, µM (titrated, usually from 57.7 µM), for inactives: at the highest dose activity, negative = inhibition, hits mostly inhibitors; note: nearly all actives have a fitted effect of over 55% in size
Target sequence (P10636 561-689 P618L limits assumed): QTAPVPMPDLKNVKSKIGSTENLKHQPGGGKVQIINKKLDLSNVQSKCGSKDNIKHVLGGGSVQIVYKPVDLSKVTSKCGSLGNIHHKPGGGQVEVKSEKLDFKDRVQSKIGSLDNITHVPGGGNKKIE
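Steps: dispense K18 P301L tau (15 uM plus 0.24 uM Alexa 594 tracer, final) in pH 7 sodium acetate; add compound; add heparin (20 uM final); incubate 6 hr, 37 C; add ThT (30 uM final); after 1 hr ambient, read FP.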
TRb-SRC2 inh: TRbeta-SRC2 interaction inhibition | TRbeta-SRC2 peptide binding, fluorescence polarization; receptor liganded with 1 µM T3 | Potency, µM (titrated, usually from 106 µM), for inactives: at the highest dose activity change, negative = inhibition, hits mostly inhibitors | AID 1469 | 280,000 compounds, 0.065% hits | P10828;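 note: plate controls were bound peptide for no effect and peptide without receptor for full effect; nearly all actives have a fitted effect of over 50% in size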
Target sequence (P10828 whole entry, looked up): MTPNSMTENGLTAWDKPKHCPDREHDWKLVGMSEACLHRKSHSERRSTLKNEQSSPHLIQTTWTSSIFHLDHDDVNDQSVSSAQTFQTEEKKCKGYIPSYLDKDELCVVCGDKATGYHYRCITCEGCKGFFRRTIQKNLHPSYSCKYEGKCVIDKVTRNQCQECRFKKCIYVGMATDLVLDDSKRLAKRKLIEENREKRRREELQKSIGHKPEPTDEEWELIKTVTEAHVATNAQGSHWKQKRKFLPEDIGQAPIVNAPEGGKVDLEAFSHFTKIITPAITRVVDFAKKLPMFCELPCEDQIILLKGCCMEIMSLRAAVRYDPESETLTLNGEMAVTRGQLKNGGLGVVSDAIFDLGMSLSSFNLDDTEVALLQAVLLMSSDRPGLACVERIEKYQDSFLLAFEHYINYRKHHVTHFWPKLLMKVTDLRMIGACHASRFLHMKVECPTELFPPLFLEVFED
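Fluorescence polarization of 20 nM Texas Red SRC2 peptide (20-aa NR interaction domain) bound to 0.6 uM human TRb ligand-binding domain, with 1 uM T3, after 5 hr at ambient temperature; inhibition seen as decreased polarization.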
Tau ThT inhib: tau fibrillization inhibition (ThT binding). P10636. recombinant tau K18 P301L, heparin-induced fibrillization, ThT fluorescence. Potency, µM (series often up to 57.4 µM), for the others: at the top dose activity, negative = inhibition, actives largely listed as inhibitors. 270,000 compounds, 2.1% hits; note: nearly all actives have a fitted effect of over 55% in size
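Fibril formation assay: tau K18 P301L at 15 uM with trace Alexa 594 label, heparin inducer 20 uM, pH 7 sodium acetate buffer, 37 C for 6 hr; endpoint ThT signal.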
Tau fluor cs: counter-screen for tau fibril formation inhibitors; tau K18 P301L Alexa594 fluorescence, heparin fibrillization; Potency, µM (doses to about 57.7 µM), inactives show top-dose activity change, negative = decrease; 280,000 compounds, 0.93% hits; note: nearly all actives have a fitted effect of over 55% in size
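Human tau K18 P301L (15 uM unlabeled, 0.24 uM Alexa 594-labeled) in 100 mM sodium acetate pH 7 with 20 uM heparin, 6 hr at 37 C. ThT 30 uM added, 1 hr ambient; Alexa 594 FP and total fluorescence read at 555/632 nm.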
TexasRed fluor: counter-screen for TRb-SRC2 inhibitors: fluorescence interference. TRb/SRC2 Texas Red total fluorescence interference. Potency, µM (titrated, usually from 106 µM), for inactives: top-dose fluorescence change, negative = quenching. 280,000 compounds, 0.29% hits. AID 1479; active = well fitted curve in either direction with a large enough effect; inconclusive = small, poorly fitted or top-dose-only effect
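Human TRb ligand-binding domain at 0.6 uM with 20 nM Texas Red SRC2 peptide in Tris buffer containing 1 uM T3 and 5% DMSO, incubated with compound 5 h at ambient temperature. Total fluorescence (555/632 nm) calculated as parallel + 2 × perpendicular.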
* hit, by the source's call; ? = inconclusive; . = no result given; [ ] = another dose, or the depositor's remark. The list is not random: actives were taken first. Their share in the collection is about 3.1%. Unless noted, calls come from the whole dose curve; as a rule, active = well fitted curve in the direction sought with a large enough effect; inconclusive = small, poorly fitted or top-dose-only effect, or another doubt; inactive = no such curve, though single readings can be large; an effect the other way counts as inactive or inconclusive. Unless noted, % is set by controls: 0 for no effect and ±100 for the full control effect; potency is the fitted concentration of half-maximal effect.

SMILES | Tau FP inhib | TRb-SRC2 inh | Tau ThT inhib | Tau fluor cs | TexasRed fluor
CC(=O)C(=Nc1ccccc1Cl)NNc1ccc(Cl)cc1 | ? | -13% | 6.3µM* | ? | 3%
CCCN(C(=O)c1coc(=O)c2ccccc12)c1ccccc1C | -5% | 5% | -3% | -9% | -2%
CN(C)c1ccc(/C=N/NC(=O)c2cnc3ccccc3c2)cc1 | -2% | -1% | 0.63µM* | -22% | 3%
O=c1c2ccccc2sn1-c1nccs1 | ? | 3% | 16µM* | -21% | -2%
CCOc1ccc(NC(=S)N2CCN(CCN3C(=O)c4cccc5cccc(c45)C3=O)CC2)cc1 | 0% | 0% | ? | -20% | -1%
O=S(=O)(Nc1cc(O)cc2cccnc12)c1ccc(Cl)s1 | . | ? | . | . | -3%
CCOC(=O)C1CCN(C(=O)Nc2ccc3nc(-c4ccco4)c(-c4ccco4)nc3c2)CC1 | ? | 3% | 3.2µM* | ? | ?
Cc1ccc(C(C(=O)NCc2ccco2)N(Cc2ccco2)C(=O)CNC(=O)c2ccco2)cc1 (configuration not stated) | ? | -6% | 7.1µM* | -20% | -3%
CC1=NNC(=O)/C1=C\c1cn(-c2ccccc2)nc1-c1ccc(F)cc1 | 5% | 3% | 20µM* | -23% | -1%
Cc1ccc2nc(-c3cccc(NS(C)(=O)=O)c3)cc(-c3ccccc3)c2c1 | -2% | -9%[53 µM] | -2% | -7% | 0.1µM*[quencher]
CCN(c1ccccc1)S(=O)(=O)c1ccc2[nH]cc(C(=O)NCCOC)c(=O)c2c1 | ? | -13% | 8% | -15% | 2%
CCN(CC)S(=O)(=O)c1ccc(OC)c(NC(=O)C2CC(=O)N(c3ccc(C)cc3)C2)c1 (configuration not stated) | -6% | 10% | -2% | -9% | 2%
CCC/C=C(\CCC)C(NS(=O)(=O)c1ccc(C(F)(F)F)cc1)c1ccc(C(=O)OC)cc1 (configuration not stated) | 4% | -2% | -8% | -18% | 1%
Cn1cc(C=O)c2ccccc21 | 2% | -2% | 5% | -5% | -3%
Cc1ccc(/C=C/S(=O)(=O)NCc2ccc(F)cc2)cc1 | 2% | 2% | -5% | -4% | 1%
COc1cc(/C=C(\C#N)c2nc3ccccc3s2)cc([N+](=O)[O-])c1O | -3% | 18% | 1.4µM* | 16µM*[quencher] | 25µM*[quencher]
COC(=O)C1=C(C)[C@@H](O)[C@@H](C)[C@H](c2c(OC)c(OC)c(C)c(OC)c2OC)O1 | -10%[11.6 µM] | 0%[11.2 µM] | -10%[11.5 µM] | -9%[11.6 µM] | -6%[11.2 µM]
Nc1c(S(=O)(=O)c2ccccc2)c2nc3ccccc3nc2n1/N=C/c1ccco1 | -8% | ? | 28µM* | ? | -24%
Cc1ccc(-c2nc(C(=O)NCc3ccc(Cl)cc3)c3n2CCCCC3)cc1 | -5% | 5% | 2% | -22% | -3%
[O-]/C(=C(\C(=S)Nc1cccc2ccccc12)[n+]1ccccc1)c1ccc2c(c1)OCCO2 | ? | ? | 13µM* | ? | -3%
Cc1noc(C)c1-c1ccc2ncnc(NCc3ccccc3Cl)c2c1 | . | -5% | . | . | 1%
CCCSc1nnc(NC(=O)c2sc3nc(-c4cccs4)ccc3c2N)s1 | -4% | -1% | 7.9µM* | ? | -10%
Cc1ccc(Cl)cc1NC(=O)CSC(N)=O | ? | -2% | 32µM* | -18% | -1%
O=C(O)c1ccccc1C(=O)NNc1cccc(Cl)n1 | 7% | 0% | -14% | -2% | -2%
Cc1nc2c(-c3ccccc3)c(C)nn2c(C)c1CCC(=O)NCc1cccc(Cl)c1 | -6% | 3% | 8% | -7% | ?
SMILES | Tau FP inhib | TRb-SRC2 inh | Tau ThT inhib | Tau fluor cs | TexasRed fluor
Cc1cc(C)cc(NC(=O)C2CCCN2S(=O)(=O)c2ccc3nc(-c4ccccc4)[nH]c3c2)c1 (configuration not stated) | ? | -2% | 11% | 14µM*[quencher] | -2%
COc1ccccc1NC(=O)c1sc2ncn(Cc3ccc(C)cc3)c(=O)c2c1C | -1% | 3% | -5% | -23% | -2%
O=C(OCC(=O)N1CCCCCC1)c1ccc([N+](=O)[O-])cc1Cl | 1% | 0% | -12% | -10% | -3%
O=[N+]([O-])c1ccc(-c2cc(-c3ccc(Cl)cc3)n[nH]2)cc1 | 6% | 2% | 1.1µM* | ? | 1%
Cc1ccc(Nc2nc(-c3cccs3)cs2)nc1 | -9% | -1% | 16µM* | 22µM*[quencher] | -6%
OC[C@@H]1[C@@H](c2ccc(Cl)cc2)C(c2ccc(F)cc2)=NN1c1ccccc1 | 14%[81.3 µM] | -1% | -23%[81.4 µM] | 25µM*[quencher] | -5%
CC1CCc2c(sc3nc(-c4cc5ccccc5oc4=O)nc(Cl)c23)C1 (configuration not stated) | 8% | -29%[53 µM] | ? | -14% | 32µM*[quencher]
CCOc1cccc(CNc2ccc(O)cc2)c1OCc1ccc(Cl)cc1Cl | 28µM* | 25µM* | 28µM* | ? | 4%
O=C(COc1ccccc1[N+](=O)[O-])N/N=C/c1ccc(O)c([N+](=O)[O-])c1 | 7% | 5% | ? | -4% | -2%
COc1ccc(C(C)(C)C)cc1NC(=O)Nc1ccc2c(c1)OCO2 | ? | 1% | ? | 14µM*[quencher] | 1%
Cc1cccc(NC(=O)CSc2nc(N)cc(N)n2)c1 | -9% | 13% | -2% | -3% | 0%
O=C(COC(=O)c1ccccc1Cc1ccccc1)Nc1ccc(SC(F)F)cc1 | 25µM* | -5% | 3% | ? | 0%
O=C(Nc1ccc(F)cc1)Nc1csc2ccccc12 | 2% | -8% | . | 8.9µM*[quencher] | -4%
C1COC1 | . | -6% | . | . | -2%
CC(=O)Nc1ccc(N(C(=O)CNC(=O)c2ccco2)C(C(=O)NCc2ccco2)c2ccccc2)cc1 (configuration not stated) | 2% | 4% | . | 0% | 2%
CC(=O)Nc1ccccc1-c1nc2ccccc2nc1OCC(=O)c1ccc(Cl)cc1 | 6% | 1% | ? | -2% | -3%
CCc1ccc(-n2cccc2/C=C2/C(=N)N3C(=NC2=O)SN=C3S(C)(=O)=O)cc1 | -13% | 15% | ? | -21% | -17%
COc1ccc(S(=O)(=O)NCCCC(=O)Nc2ccc(Sc3ccc(N)cc3)cc2)cc1 | . | 0% | . | . | 2%
COc1ccc(C2NC(=O)C(C#N)=C(S)N2c2ccccc2)cc1OC (configuration not stated) | ? | -2% | ? | -12% | 0%
CNc1nc(-c2ccc([N+](=O)[O-])cc2)cs1 | 11% | -2% | 13µM* | -13% | -2%
COc1ccc(Nc2nc(NN)nc(C)c2[N+](=O)[O-])cc1 | -7% | 12% | 14µM* | ? | -3%
COc1ccccc1NC(=S)NNC(=O)c1ccccc1Br | 6% | -4% | -14% | 3% | 2%
CNc1cccccc1=S | ? | 1% | 13µM* | -29% | -5%

Screening results as filed in PubChem.
